SARS PLP yeast: qHTS of Yeast-based Assay for SARS-CoV PLP; S. cerevisiae expressing SARS-CoV PLpro, growth rescue; AID 485353, 2010; hit rate 0.19% among 330,000; Potency, µM (highest dose often 32.9 µM), inactives show top-dose activity, positive = growth rescue, actives largely listed as activators; calls by dose curve; also: potency is read from the fitted curve at half-maximal effect; 0% is about no effect; nearly all actives have a fitted effect of over 55% in size
Lassa entry inh: qHTS for Inhibitors of binding or entry into cells for Lassa Virus; hit rate 1.2% among 300,000; Potency, µM (highest dose often 37.9 µM), for inactives: at the highest dose activity change, negative = inhibition, actives largely listed as inhibitors; Lassa virus pseudotype entry inhibition, cell reporter; AID 540256, 2011; calls by dose curve; tested in HEK293 cells; also: potency is read from the fitted curve at half-maximal effect; % is scaled to controls: 0 for no effect and ±100 for the full control effect; nearly all actives have a fitted effect of over 50% in size
FMDV antiviral: High Throughput Screening for Foot and Mouth Disease Virus Antivirals. Potency, µM (doses to about 57.9 µM), for the others: at the highest dose activity change, negative = inhibition, hits mostly inhibitors. AID 1159524, 2015. FMDV antiviral cell-based qHTS. hit rate 1.2% among 410,000; calls by dose curve; tested in HEK293T cells; also: read-out not given here; potency is read from the fitted curve at half-maximal effect; % is scaled to controls: 0 for no effect and ±100 for the full control effect; nearly all actives have a fitted effect of over 45% in size
HCMV antiviral: qHTS Assay for inhibitors of the human cytomegalovirus (HCMV). activity change, negative = inhibition, % at 57.5 µM. hit rate 4.5% among 410,000. AID 1259415, 2018. HFF cells, HCMV-luciferase reporter, 72 h; stronger effect = lower value; in the data active = activity change below about -60%; inconclusive = no clear call, values can overlap the other calls; inactive = above about -39%; also: % is scaled to controls: 0 for no effect and ±100 for the full control effect
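Two-dose cell screen: HFF monolayers treated with compounds and infected with luciferase-expressing HCMV at 1 PFU/cell, 72 h at 37C, then lysed for luciferase measurement.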
HCV inhibitor: qHTS Assay for Inhibitors of Hepatitis C Virus (HCV); Potency, µM (titrated, usually from 41.8 µM), without a hit: at the highest dose activity change, negative = inhibition, usual class: inhibitors; Huh7.5.1 HCVcc-Cre infection, luciferase reporter, 44 h; hit rate 3.4% among 340,000; active = well fitted inhibition curve with a large enough effect; inconclusive = small, poorly fitted or top-dose-only effect, or another doubt; inactive = no such curve, though single readings can be large or run the other way; also: potency is read from the fitted curve at half-maximal effect; % is scaled to controls: 0 for no effect and ±100 for the full control effect
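Whole-lifecycle infectious HCVcc-Cre system; cells 1,000/well, compound then virus (~0.5 moi) added 4 h after plating, 44 h culture. Luciferase read 15 sec following 15 min substrate incubation, room temp.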
MARV entry inh: qHTS for inhibitors of binding or entry into cells for Marburg Virus. Marburg virus pseudotyped entry inhibition, cell reporter. AID 540276, 2011. hit rate 1.8% among 300,000. Potency, µM (top dose mostly 37.8 µM), for the others: at the highest dose activity change, negative = inhibition, most hits filed as inhibitors; calls by dose curve; tested in HEK293 cells; also: potency is read from the fitted curve at half-maximal effect; % is scaled to controls: 0 for no effect and ±100 for the full control effect
Numbers without * were called inactive; ? = inconclusive; . = no result given; + = active, no number; [ ] = dose if it differs, or a comment. An excerpt weighted towards active compounds, which were near 8% of everything screened.

SMILES	SARS PLP yeast	Lassa entry inh	FMDV antiviral	HCMV antiviral	HCV inhibitor	MARV entry inh
CS(=O)(=O)Nc1ccc(C2=NN(C(=O)C3CCCCC3)C(c3cccs3)C2)cc1 (stereo unspecified)	2.5%	?	20µM*	-62.2*	4.8%	?
CN=C(c1ccc(C)cc1)n1c(=S)nc(-c2ccc(C)cc2)n(C)c1=S	-2.3%	17.3%	-6.0%	15.2	-8.7%	-14.0%[46.1 µM]
CC1CCc2nc(NC(=O)c3ccc(S(=O)(=O)N4CCCc5ccccc54)cc3)sc2C1 (stereo unspecified)	2.5%	-19.0%	?	-87.0*	?	?
CCCCN(C)CCNC(=O)c1cc(=O)[nH]c2ccc(S(=O)(=O)N3CCCCCC3)cc12	.	1.5%[46.1 µM]	-10.8%	6.0	.	.
COC(=O)CN(C#N)c1nc(NC(C)C)nc(NC(C)C)n1	0.1%	.	1.0%	-20.2	0.2%	.
O=C(NCCc1ccccc1)c1cc(S(=O)(=O)N2CCCC2)ccc1F	-2.1%	.	22.5%	+	-26.9%	.
COc1ccc(Nc2nn(-c3ccc(OC(F)(F)F)cc3)nc2C(C)=O)cc1	.	?	9.6%	27.1	.	13.2%[46.1 µM]
O=C1NC(c2ccccc2)Nc2c1sc(=S)n2-c1ccccc1 (stereo unspecified)	-2.0%	-6.7%	?	-103.7*	0.5%	21.2%[46.1 µM]
CCn1c2ccccc2c2cc(NC(=O)C(=O)N3CCOCC3)ccc21	3.4%	6.3%	53.0%	48.4	11.2µM*	?
c1ccc(C2=NNC(=NC3CC3)SC2)cc1	-16.0%	8.2µM*	.	0.5	1.1%	?
COc1ccc(CNc2oc(-c3ccc(COc4ccccc4C)o3)nc2C#N)cc1	.	-8.6%[46.1 µM]	-8.4%	-28.9	.	?
CC1CCN(c2ccc(-c3cccc(NC(=O)c4ccco4)c3)nn2)CC1	-3.3%	2.51µM*	-23.7%	37.2	?	7.94µM*
O=C1CN(CC(=O)Nc2cccc(Cl)c2Cl)c2ccccc2N1	0.0%	.	-13.0%	28.2	10.9%	.
COc1ccc(CCNc2cc(C)nc3c(-c4ccccc4OC)cnn23)cc1OC	-1.8%	-8.1%[46.1 µM]	-1.0%	.	12.6µM*	11.2µM*
COc1cccc([C@H]2/C(=C(\O)c3ccc4c(c3)OCCO4)C(=O)C(=O)N2CCN(C)C)c1	.	.	.	.	.	-10.5%
CN(C)S(=O)(=O)Oc1cccc(C(=O)Nc2ccc(Cl)c(Cl)c2)c1	-16.9%	?	2.4%	?	?	-25.3%
Cn1c(=O)c2c(nc(Sc3nc4ccccc4n3CC(=O)N3CCCCC3)n2C)n(C)c1=O	4.1%	-0.5%	10.0%	-62.9*	-0.8%	6.7%
CCOC(=O)Cc1csc(NC(=O)/C=C/c2ccc(Br)o2)n1	-1.4%	.	?	?	?	.
CSc1nc2ccccc2n1CC(=O)N1CCCCC1	-2.7%	11.4%	-14.6%	-10.0	8.8%	1.8%
COCCNc1ccc2cc(S(=O)(=O)N3CCCCC3)ccc2n1	.	-0.7%[46.1 µM]	25.2%	-3.8	.	.
Oc1ccc(Cn2ccnc2)c2cccnc12	1.9%	?	11.0%	-10.6	?	?
CC(C)CN1C(=O)N(C)C(=O)C2N=CN=C21 (stereo unspecified)	.	.	.	.	.	23.2%
CCOC(=O)c1ccc(NC(=O)c2ccc(CN3CCOCC3)cc2)cc1	-0.3%	?	25.1µM*	?	?	?
Cc1sc2nc(CSc3cccc(C(F)(F)F)c3)[nH]c(=O)c2c1C	-9.2%	?	-5.6%	-37.4	1.2%	-1.3%
CCn1c(-c2ccc(-c3ccccc3)cc2)c[nH]c1=S	28.9%	?	1.8%	-9.3	10µM*	-8.0%
SMILES	SARS PLP yeast	Lassa entry inh	FMDV antiviral	HCMV antiviral	HCV inhibitor	MARV entry inh
Oc1ccc(-c2csc(-c3ccccc3)n2)cc1O	-28.0%	-36.9%	49.7%	42.8	4.47µM*	-19.2%
COc1ccc(/C=C/C(=O)N2CCC(C(N)=O)CC2)cc1S(=O)(=O)N1CCOCC1	2.3%	?	22.0%	-3.8	19.7%	-2.4%
Cc1ccc(-c2nnn(CC(=O)N3CCCCC3)n2)o1	-3.4%	.	0.0%	-10.4	18.8%	.
CN(C)S(=O)(=O)c1cccc(NC(=O)c2cccc(S(=O)(=O)N3CCc4ccccc43)c2)c1	6.3%	.	?	-94.9*	11.2µM*	.
NC(=O)CSc1nc2c(c(=O)n1-c1ccccc1)C1(CCCCC1)Cc1ccccc1-2	-1.6%	?	20µM*	-93.4*	0.1%	?
O=[N+]([O-])c1cc(-c2nnc(Nc3ccc(O)cc3)c3ccccc23)ccc1N1CCOCC1	21.0%	?	20µM*	-69.2*	?	?
CCCCCCN1CCN(C2CN(Cc3cn(Cc4ccc(C)cc4)nn3)S(=O)(=O)C2)CC1 (stereo unspecified)	.	.	-22.2%	-6.2	.	.
CN(C)C(=O)c1ccc(SC(=S)NCc2ccccc2)cc1	.	.	35.5µM*	-26.0	.	.
O=[N+]([O-])c1ccc(Oc2cccnc2)c([N+](=O)[O-])c1	.	?	31.6µM*	2.2	?	7.94µM*
O=C(Nc1cccc(S(=O)(=O)NC2=NCCCCC2)c1)c1cc(-c2ccccc2Cl)nc2ccccc12	-1.2%	-25.6%	-16.5%	-63.7*	?	?
Cn1c2ccc(F)cc2c2nc3ccccc3nc21	-10.8%	13.2%[46.1 µM]	14.8%	155.5	?	?
COc1cc(CNC(=O)c2cnn(-c3ncc4c(n3)-c3ccccc3CC4)c2C)cc(OC)c1OC	.	.	25.1%	.	.	.
Cc1ccccc1OCC(O)Cn1c(=N)n(CCN2CCCCC2)c2ccccc21 (stereo unspecified)	.	?	?	-92.0*	.	?
Cc1cnc(-n2ncc(C(=O)NCC3COCCO3)c2C2CC2)nc1-c1cccs1 (stereo unspecified)	.	.	19.0%	.	.	.
COc1cc2nc(-c3ccccc3C)oc(=O)c2cc1OC	-4.0%	29.9%	-1.7%	-23.2	-26.0%	?
c1ccc(CN=C(NCc2ccccc2)NCc2ccccc2)cc1	.	?	?	-14.9	?	?
Nc1ncnc2c1ncn2[C@@H]1O[C@H](COP(=O)(O)OP(=O)(O)OP(=O)(O)O)[C@@H](O)[C@H]1O	.	.	-16.3%	.	0.562µM*	.
O=C(NNC(=O)c1ccc(NC(=O)c2ccccc2)cc1)c1ccc(F)cc1	-1.9%	.	-5.2%	-18.6	-2.9%	.
O=C(NC1=NCCS1)c1ccccc1OCc1ccccc1Cl	-22.2%	.	-7.8%	-12.0	12.6µM*	.
CCc1cc(=O)oc2cc(OCc3ccc(C(=O)O)o3)ccc12	-0.2%	.	39.1%	?	20.2%	.
COc1cccc(CNC(=O)CCCn2ccc3cc(S(=O)(=O)N4CCCC4)ccc32)c1	-3.5%	?	-13.6%	-25.8	?	?
